From PubChem BioAssay (Tox21)
Results filed as inconclusive are left out. Activity calls are given as the source filed them. The call rests on the fitted dose curve.

assay: qHTS assay to identify small molecule agonists of the sonic hedgehog signaling (Shh) pathway (AID 1259368); conditions: NIH/3T3 Gli1-Luc reporter, luciferase, 24 h; series mostly up to 92.4 µM; activity change: at the top concentration; further: nearly all actives have a fitted effect of over 15% in size;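 on activity change: NIH/3T3-derived 3T3Gli1-Luc cells carrying a stable Gli1-driven firefly luciferase reporter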
How it was run: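 A Gli1 transcriptional response element controlled firefly luciferase in 3T3Gli1-Luc cells. Compounds and a positive control were added 4 hr after plating, and cells were incubated a further 24 hr at 37 C before luminescence detection.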
On the % scale 0 is the no-effect control and ±100 the full control effect; potency means the concentration at half of the fitted maximal effect.

SMILES | activity change | Potency
Nc1nc(Cl)nc2c1ncn2[C@H]1C[C@H](O)[C@@H](CO)O1 | 1.06% (inactive) | 
Cc1cc(SC2=C(O)C[C@@](CCc3ccc(N)cc3)(C(C)C)OC2=O)c(C(C)(C)C)cc1CO | -1.14% (inactive) | 
CCCCOC(=O)CC#N | 0.382% (inactive) | 
CC(C)=CCCC(C)C=O (stereo not drawn) | -0.559% (inactive) | 
CCC(C)CCCC(C)(C)O (stereo not drawn) | -0.811% (inactive) | 
CC1(COc2ccc(CC3SC(=O)NC3=O)cc2)CCCCC1 (stereo not drawn) | 1.91% [at 42.5 µM, active compounds read high] (inactive) | 
Cc1c(Nc2ncccc2C(=O)O)cccc1C(F)(F)F | 0.423% [at 42.5 µM, active compounds read high] (inactive) | 
CC(C)C/C=C(\C=O)c1ccccc1 | 0.287% (inactive) | 
CC/C=C\CCO | 0.689% (inactive) | 
CCCCCCCCCCCCCCCCN | 0.352% [at 42.5 µM, active compounds read high] (inactive) | 
O=C(OCCCCCOC(=O)c1ccccc1)c1ccccc1 | 4.81% (inactive) | 
C=CC(C)CCC=C(C)C (stereo not drawn) | -0.984% (inactive) | 
O=[N+]([O-])c1cccc(I)c1 | -0.0712% (inactive) | 
CC(CC(C#N)(c1ccccc1)C(C)C)N(C)C (stereo not drawn) | 0.0838% [at 42.5 µM, active compounds read high] (inactive) | 
Nc1ccc(-c2ccc(F)cc2)cc1 | 2.94% (inactive) | 
CCCC(=O)OCCC(C)C | 0.9% (inactive) | 
Cc1ccc(NC(=O)c2ccc(CN3CCN(C)CC3)cc2)cc1Nc1nccc(-c2cccnc2)n1 | 3.63% [at 42.5 µM, active compounds read high] (inactive) | 
CC(C)NC(=O)c1ccccc1N | 0.161% (inactive) | 
NC(=O)c1ccccc1C(N)=O | -0.912% (inactive) | 
CCc1ccc2c(c1)C(=O)c1ccccc1C2=O |  | 6.86 µM (active)

SMILES | activity change | Potency
COC(=O)Cc1cccc2ccccc12 | 0.8% (inactive) | 
CC(C)C[C@H](NC(=O)[C@H](Cc1ccccc1)NC(=O)c1cnccn1)B(O)O | 9.25% [at 42.5 µM, active compounds read high] (inactive) | 
CC(C)(C(=O)O)c1ccc(C(O)CCCN2CCC(C(O)(c3ccccc3)c3ccccc3)CC2)cc1 (stereo not drawn) | 1.05% [at 42.5 µM, active compounds read high] (inactive) | 
CCCc1ccc(OC)cc1 | -0.0962% (inactive) | 
O=Cc1ccc([N+](=O)[O-])cc1 | 9.91% (inactive) | 
O=C1CCCN1CCO | -3.46% (inactive) | 
O=C(Cl)c1ccc(F)c(Cl)c1 | 0.881% (inactive) | 
O=C(O)CCc1nc2ccccc2[nH]1 | -0.116% [at 42.5 µM, active compounds read high] (inactive) | 
Nc1cccc2c(=O)[nH][nH]c(=O)c12 | -4.81% (inactive) | 
CCC(C(=O)O)c1ccc(N2Cc3ccccc3C2=O)cc1 (stereo not drawn) | 3.66% [at 42.5 µM, active compounds read high] (inactive) | 
O=C(C1CCCCC1)N1CC(=O)N2CCCc3ccccc3C2C1 (stereo not drawn) | 1.05% [at 42.5 µM, active compounds read high] (inactive) | 
N#CCCCC(C#N)CCC#N (stereo not drawn) | -1.2% (inactive) | 
O=C(O)c1cccc(C(=O)O)c1C(=O)O | -0.103% (inactive) | 
CCCCCO | 0.54% (inactive) | 
O=C(OCCN1CCOCC1)c1cccnc1Nc1cccc(C(F)(F)F)c1 | 0.0606% [at 42.5 µM, active compounds read high] (inactive) | 
C[C@H](N)C(=O)N[C@@H](C)C(=O)NC1[C@H]2CN(c3nc4c(cc3F)c(=O)c(C(=O)O)cn4-c3ccc(F)cc3F)C[C@@H]12 (stereo partly drawn) | 1.08% [at 42.5 µM, active compounds read high] (inactive) | 
CS(C)=O | -2.79% (inactive) | 
CC(CCl)OC(C)CCl (stereo not drawn) | -0.166% (inactive) | 
O=c1[nH][nH]c2ccccc12 | -2.6% (inactive) | 

assay: qHTS assay to identify small molecule antagonists of the sonic hedgehog signaling (Shh) pathway (AID 1259369); conditions: NIH/3T3 Gli1-Luc reporter, Shh antagonist, luminescence 24 h; series mostly up to 92.4 µM; activity change, negative = inhibition: at the top concentration; further: nearly all actives have a fitted effect of over 45% in size
How it was run: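 For antagonist detection, the reporter line received test compounds together with conditioned medium, incubated 24hr at 37 C, 5% CO2, then luminescence was recorded following 30min room-temperature luciferase reagent incubation.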

SMILES | Potency | activity change, negative = inhibition
Nc1nc(Cl)nc2c1ncn2[C@H]1C[C@H](O)[C@@H](CO)O1 | 0.383 µM (active) | 
Cc1cc(SC2=C(O)C[C@@](CCc3ccc(N)cc3)(C(C)C)OC2=O)c(C(C)(C)C)cc1CO |  | 2.38% (inactive)
CCCCOC(=O)CC#N | 32.1 µM (active) | 
CC(C)=CCCC(C)C=O (stereo not drawn) |  | -7.37% (inactive)
CCC(C)CCCC(C)(C)O (stereo not drawn) |  | 3.13% (inactive)
CC1(COc2ccc(CC3SC(=O)NC3=O)cc2)CCCCC1 (stereo not drawn) |  | -12.9% [at 42.5 µM] (inactive)
Cc1c(Nc2ncccc2C(=O)O)cccc1C(F)(F)F |  | 6.82% [at 42.5 µM] (inactive)
CC(C)C/C=C(\C=O)c1ccccc1 |  | -7.72% (inactive)
CC/C=C\CCO |  | 0% (inactive)
CCCCCCCCCCCCCCCCN |  | 0.379% [at 42.5 µM] (inactive)
O=C(OCCCCCOC(=O)c1ccccc1)c1ccccc1 |  | 35.2% (inactive)
C=CC(C)CCC=C(C)C (stereo not drawn) |  | -0.688% (inactive)
O=[N+]([O-])c1cccc(I)c1 |  | -23% (inactive)
CC(CC(C#N)(c1ccccc1)C(C)C)N(C)C (stereo not drawn) |  | 7.17% [at 42.5 µM] (inactive)
Nc1ccc(-c2ccc(F)cc2)cc1 |  | 5.66% (inactive)
CCCC(=O)OCCC(C)C |  | 0% (inactive)
Cc1ccc(NC(=O)c2ccc(CN3CCN(C)CC3)cc2)cc1Nc1nccc(-c2cccnc2)n1 | 2.66 µM (active) | 
CC(C)NC(=O)c1ccccc1N |  | 33.1% (inactive)
NC(=O)c1ccccc1C(N)=O |  | 6.76% (inactive)
CCc1ccc2c(c1)C(=O)c1ccccc1C2=O |  | 40.1% (inactive)

SMILES | Potency | activity change, negative = inhibition
COC(=O)Cc1cccc2ccccc12 |  | -1.13% (inactive)
CC(C)C[C@H](NC(=O)[C@H](Cc1ccccc1)NC(=O)c1cnccn1)B(O)O |  | 19.4% [at 42.5 µM] (inactive)
CC(C)(C(=O)O)c1ccc(C(O)CCCN2CCC(C(O)(c3ccccc3)c3ccccc3)CC2)cc1 (stereo not drawn) |  | 1.3% [at 42.5 µM] (inactive)
CCCc1ccc(OC)cc1 |  | 30% (inactive)
O=Cc1ccc([N+](=O)[O-])cc1 |  | 27.7% (inactive)
O=C1CCCN1CCO |  | -17.4% (inactive)
O=C(Cl)c1ccc(F)c(Cl)c1 |  | -6.31% (inactive)
O=C(O)CCc1nc2ccccc2[nH]1 |  | 8.89% [at 42.5 µM] (inactive)
Nc1cccc2c(=O)[nH][nH]c(=O)c12 |  | -17.6% (inactive)
CCC(C(=O)O)c1ccc(N2Cc3ccccc3C2=O)cc1 (stereo not drawn) |  | 40.6% [at 42.5 µM] (inactive)
O=C(C1CCCCC1)N1CC(=O)N2CCCc3ccccc3C2C1 (stereo not drawn) |  | 16.8% [at 42.5 µM] (inactive)
N#CCCCC(C#N)CCC#N (stereo not drawn) |  | 3.34% (inactive)
O=C(O)c1cccc(C(=O)O)c1C(=O)O |  | 1.14% (inactive)
CCCCCO |  | 12.8% (inactive)
O=C(OCCN1CCOCC1)c1cccnc1Nc1cccc(C(F)(F)F)c1 |  | -21.1% [at 42.5 µM] (inactive)
C[C@H](N)C(=O)N[C@@H](C)C(=O)NC1[C@H]2CN(c3nc4c(cc3F)c(=O)c(C(=O)O)cn4-c3ccc(F)cc3F)C[C@@H]12 (stereo partly drawn) |  | -4.7% [at 42.5 µM] (inactive)
CS(C)=O | 68.6 µM (active) | 
CC(CCl)OC(C)CCl (stereo not drawn) |  | 15% (inactive)
O=c1[nH][nH]c2ccccc12 |  | -6.65% (inactive)
